Measured values from PubChem BioAssay AID624288 (National Center for Advancing Translational Sciences (NCATS), 2012).
In all, about 340,000 compounds went through this assay and about 1,400 (0.41%) were called active. Roughly 4% stayed inconclusive and do not appear here. Many of the other results were omitted from the sample, so actives are more common in it than they were. A number with no mark means an inactive call. The call rests on the fitted dose curve; cell line not stated here.

Assay: qHTS for Antagonists of gsp, the Etiologic Mutation Responsible for Fibrous Dysplasia/McCune-Albright Syndrome: qHTS; further: nearly all actives have a fitted effect of over 65% in size
Conditions: gsp-mutant cells, cAMP HTRF, 30 min; series mostly up to 76.9 µM; activity change, negative = inhibition: at the top concentration
Text: McCune-Albright syndrome (MAS) is a rare disease caused by somatic mutations in Gsgsp), a widely expressed protein central in signal transduction from G-coupled protein receptors (GPCRs). The disease symptoms are diverse, owing to the fact that the patients are mosaics with varying degrees of tissue involvement. Greater than 90% of the mutations in Gs in MAS occur at the R201 position and are equally divided between R201H and R201C. The R201 residue is central in the intrinsic GTPase activity of Gs and the H and C mutations lead to loss of, or impairment of, the GTPase activity. The intrinsic GTPase activity is necessary to terminate the interaction between Gs and adenylate cyclase, and to terminate the cAMP-mediated signaling of the given GPCR pathway. Thus, these activating mutations lead to ligand-independent activation of GPCR pathways. The tissue phenotype is determined by the role of Gs in the function of a given cell, and excess Gs/cAMP signaling in that cell. For example, pituitary somatotrophs overproduce growth hormone in a growth hormone releasing hormone-independent fashion, and gigantism/acromegaly ensues. Skeletal stem cells in the bone marrow behave as if they are under constant parathyroid hormone stimulation and fail to differentiate into osteoblasts and osteocytes, and proliferate as immature osteogenic cells and lead to the marrow fibrosis of fibrous dysplasia of bone. The goal of this project is to identify molecules with inhibitory activity at gsp mutations that will not only allow for in-depth study of the underlying molecular and cellular pathophysiology, but also serve as compounds from which drugs to treat FD/MAS can be developed NIH Chemical Genomics Center [NCGC] NIH Molecular Libraries Probe Centers Network [MLPCN] MLPCN Grant: IRP-FT-DE-2011-01 Assay Submitter (PI): Michael Collins, NIDCR
1.#Seed 2000 cells/well in 6 ul DMEM 10% FBS, 1% Pen/Strep, 0.5 mg/ml G418 2.#Incubate 16-24 hr at 37C, 5% CO2, 95% humidity 3.#Aspirate leaving 1 ul residual volume 4.#Dispense 5 ul/well DPBS + 1 mM CaCl2, 0.5 mM MgCl2, 0.05% BSA, 0.005% Tween 20 5.#Aspirate leaving 2 ul residual volume 6.#Dispense 23 nl/well compounds in DMSO 7.#Dispense 1 ul/well 300 uM Ro-20174 in DMEM 10% FBS 8.#Incubate 30 min at 37C, 5% CO2, 95% humidity 9.#Dispense 1.5 ul/well HTRF reagent: cAMP-d2 in lysis buffer 10.#Dispense 1.5 ul/well HTRF reagent: anti-cAMP antibody-K in lysis buffer 11.#Incubate 30 min at room temperature 12.#Detect HTRF signal using EnVision plate reader
On the % scale 0 is the no-effect control and ±100 the full control effect; potency means the concentration at half of the fitted maximal effect.

SMILES	Potency	activity change, negative = inhibition [%]
COc1ccc(/C=C/C(=O)N2CCCC2)cc1OC	–	-20.9
FC(F)(F)c1ccc(-c2cccc3c2C2CC3CCN2Cc2ccccc2)cc1 (configuration not stated)	–	-6.66
O=C(c1cccnc1)N(Cc1ccccc1)C(=O)c1cccnc1	–	5.46
CC(C)Cc1nnc(N)s1	–	5.9
CSc1nnc(NC(=O)c2nc(S(=O)(=O)Cc3ccc(C)cc3)ncc2Cl)s1	15.8 µM (active)	–
O=C(CCCN1C(=O)/C(=C/c2ccccc2)SC1=S)Nc1ccc(O)cc1	–	-13.4
O=C(O)c1ccc(NN=CC2=C(N3CCOCC3)/C(=C/c3ccccc3)CC2)cc1	10 µM (active)	–
COC(=O)C1CC2=C(CC(C)(C)CC2=O)N(c2ccccc2)C1=O (configuration not stated)	–	9.37
COc1cc(C(=O)N2CCN(S(=O)(=O)c3ccc(C(C)C)cc3)CC2)ccc1OCC(=O)N1CCOCC1	–	-14.8
CC(C)c1c(C(=O)N/N=C/c2ccc(-c3ccccc3)cc2)nnn1-c1nonc1N	–	0.139
Cc1sc2ncnc(N3CCC(C(=O)Nc4nc5ccc(Cl)cc5s4)CC3)c2c1C	–	-7.28
O=C(CCCCCn1c(=S)[nH]c2cc3c(cc2c1=O)OCO3)N1CCN(c2ccc(F)cc2)CC1	–	6.67
Cc1noc(C)c1NC(=O)Nc1ccc2c(c1)C(=O)N([C@H](C)CO)C[C@H](C)[C@@H](CN(C)C(=O)Nc1ccccc1)O2	–	-0.581
COc1ccc(NC(=O)C2=CC(c3ccc(OC)c(OC)c3)=NS(=O)(=O)N2C)cc1	39.8 µM (active)	–
Cc1cc(C(=O)NC2CCCc3c2cnn3-c2cccc(C)c2C)c(C)o1 (configuration not stated)	–	-32.6
COc1cc(C2c3cc4c(cc3C(O)C3COC(=O)C23)OCO4)cc(OC)c1OC (configuration not stated)	–	16.2
O=C(CSc1nnc(C2CC2)n1Cc1ccccc1)Nc1cccnc1Cl	7.94 µM (active)	–
NC(=O)C1(Nc2ccc([N+](=O)[O-])cc2)CCCC1	–	7.87
C[C@H](O)[C@@H]1C(=O)N2CCc3ccc(N4CCOCC4)cc3[C@@H]2C[C@@H]1N(C)C(=O)C(C)(C)C	–	1.14
O=C(NCc1ccccc1)c1cccc(NC(=O)C2CCCCC2)c1	–	-0.777
COc1ccc(Nc2ccc3ccccc3c2)cc1	–	0.49
O=C(Nc1ncc([N+](=O)[O-])s1)C1COc2ccccc2O1 (configuration not stated)	39.8 µM (active)	–
CC(=O)N1CCc2ccc(N)cc21	–	-6.4
COc1ccc(CCC(=O)Nc2ccc(Cl)c(S(=O)(=O)N3CCOCC3)c2)cc1OC	–	-29.5
CCOC(=O)N(Cc1ccccc1)C1CC1	–	12.5
COc1cc(C(=O)CCc2ccc3c(c2)OCO3)cc(OC)c1OC	–	11.8

SMILES	Potency	activity change, negative = inhibition [%]
Cc1ccnc(NS(=O)(=O)c2ccc(NC(=O)c3oc4ccc(F)cc4c3C)cc2)n1	22.4 µM (active)	–
CNN/C(N=Cc1ccc([N+](=O)[O-])s1)=N\S(=O)(=O)c1cc(C)c(Cl)cc1SCc1ccccc1	–	7.48
CC12CCCCC1=CC(=O)CC2 (configuration not stated)	–	-0.525
O=S(=O)(Nc1ccc2ccccc2c1)N1CCCCC1	–	-8.9
CC(=O)OC(C)C[N+](C)(C)C (configuration not stated)	–	1.38
CC(=O)Oc1ccc2c(c1)C(=O)c1ccccc1C2=O	–	-0.802
Cc1ccc(/C=C2/SC(=S)N(CCC(=O)NCCCN3CCOCC3)C2=O)cc1	–	3.12
Cc1cc(C(=O)Nc2c(C)nn(Cc3ccccc3)c2C)on1	–	7.49
Cc1cc(C)c2oc(C(=O)Nc3ccc(S(=O)(=O)Nc4nccc(C)n4)cc3)cc(=O)c2c1	–	0.826
CC(=O)c1c(C)[nH]c(C(=O)COC(=O)c2cccs2)c1C	–	2.97
COC(=O)Cc1nc2c(N)nc(N)nc2[nH]c1=O	–	-0.61
CC(=O)c1c(C)[nH]c(C(=O)COC(=O)c2cccc(S(=O)(=O)N(C)c3ccccc3)c2)c1C	31.6 µM (active)	–
Cc1ccc(-c2nn(-c3ccccc3)cc2/C=C2\SC(=S)N(CCCCCC(=O)O)C2=O)o1	15.8 µM (active)	–
CCCCNC1(C#N)CCN(Cc2ccccc2)CC1	–	-5.64
O=C(Nc1nc2ccccc2s1)c1ccc2c(c1)OCO2	–	-20.8
Nc1cc(=O)n(Cc2ccccc2)c(=O)n1Cc1ccccc1	–	-4.98
Nc1nonc1-n1nnc(C(=O)N/N=C/c2c[nH]c3ccccc23)c1-c1ccccc1	31.6 µM (active)	–
Cc1nc(N)nc(Cl)c1CCC1OCCO1	–	9
CCOC(=O)c1ccc2[nH]c(C)c(CN3CCN(C)CC3)c(=O)c2c1	–	4.58
COc1ccc(-n2cnc3cc(NCc4ccco4)ccc32)cc1	–	-16
Cc1c(CN2CC[C@@H](N3CCN(c4ccccn4)CC3)[C@H](O)C2)[nH]c2ccc(F)cc12	–	4.63
O=C(c1cccc(F)c1)N1CCN(c2ccc([N+](=O)[O-])c(N3CCCCC3)c2)CC1	–	-11.9
CCCCN1CC(COCc2ccccc2)OCCS1(=O)=O (configuration not stated)	–	12.5
COc1ccccc1NC(=O)N(O)C1(C#N)CCCCC1	–	10.5
COc1ccc(S(=O)(=O)N(C)C[C@@H]2Oc3ccc(NC(=O)Nc4c(C)noc4C)cc3C(=O)N([C@H](C)CO)C[C@@H]2C)cc1	7.94 µM (active)	–
COc1ccc(/C=N/NC(=O)Nc2ccc3nsnc3c2)c(OC)c1	–	-3.26
